PubChem BioAssay (NCI)
This is part of a sample that, as a whole, favours compounds with a hit. Of some 83,000 tested, about 20% had one in any assay.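 Step 1: grow cells in 96-well plates. Step 2: add test compound at a single concentration. Step 3: incubate 48 h. Step 4: record percent growth.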 Values without a mark were called inactive. Active and inactive are the calls of the source. Rule for the calls: active = growth percent below 10; inactive = the rest.

Tests used:
Assay in all cases: NCI-60 one-dose screen, 48 h (100 = growth as untreated, 0 = no growth, -100 = all killed)
NCI-H226 lung = conditions: 10 µM
NCI-H322M lung = conditions: 10 µM
HOP-62 NSCLC = conditions: 10 µM
NCI-H460 lung = conditions: 10 µM
NCI-H522 lung = conditions: 10 µM
A549/ATCC NSCLC = conditions: 10 µM
COLO 205 colon = conditions: 10 µM
DU-145 prostate = conditions: 10 µM
SF-268 CNS = conditions: 10 µM
SF-295 CNS = conditions: 10 µM
SF-539 CNS = conditions: 10 µM
M14 melanoma = conditions: 10 µM
HCT-15 colon = conditions: 10 µM
HT29 colon = conditions: 10 µM
SNB-75 CNS = conditions: 10 µM
SNB-19 CNS = conditions: 10 µM
PC-3 prostate = conditions: 10 µM
SK-MEL-5 melanoma = conditions: 10 µM
UACC-62 melanoma = conditions: 10 µM
HL-60(TB) leukemia = conditions: 10 µM unless noted

SMILES	growth (NCI-H226 lung)	growth (NCI-H322M lung)	growth (HOP-62 NSCLC)	growth (NCI-H460 lung)	growth (NCI-H522 lung)	growth (A549/ATCC NSCLC)	growth (COLO 205 colon)	growth (DU-145 prostate)	growth (SF-268 CNS)	growth (SF-295 CNS)	growth (SF-539 CNS)	growth (M14 melanoma)	growth (HCT-15 colon)	growth (HT29 colon)	growth (SNB-75 CNS)	growth (SNB-19 CNS)	growth (PC-3 prostate)	growth (SK-MEL-5 melanoma)	growth (UACC-62 melanoma)	growth (HL-60(TB) leukemia)
C=CCN=C([Se])NC(=O)c1ccc2c(c1)OCO2	119%	14.8%	26.9%	18.3%	105%	40.4%	122%	101%	110%	13.7%	67.3%	86.8%	97.1%	96%	26%	39.2%	40.1%	90.8%	97.9%	106%
C=CC[Se]C(=O)c1ccc(C(=O)[Se]CC=C)s1	-40.1% (active)	-63.7% (active)	-70.9% (active)	-53.2% (active)	-95.5% (active)	1.38% (active)	-64.7% (active)	-92.8% (active)	-39.4% (active)	-52.5% (active)	-97% (active)	-90% (active)	-42.5% (active)	-7.14% (active)	-96.8% (active)	-73.1% (active)	-58.2% (active)	-70.8% (active)	-22.8% (active)	-31.6% (active)
N#C[Se]CC(=O)Nc1cccc(C(F)(F)F)c1	-37.7% (active)	-19.6% (active)	-57.6% (active)	-9.31% (active)	-70.2% (active)	-50.4% (active)	-1.16% (active)	-13% (active)	2.88% (active)	-72.7% (active)	-91% (active)	-42.7% (active)	-84.8% (active)	-31.9% (active)	-23.5% (active)	-88.1% (active)	26.8%	-73.4% (active)	-77.4% (active)	
CCC[Se]C(=O)c1ccc(C(=O)[Se]CCC)s1	-50.9% (active)	-33.4% (active)	-77.7% (active)	-11.9% (active)	17.9%	-46.2% (active)	-85.7% (active)	9.92% (active)	3.6% (active)	-85.7% (active)	-84.7% (active)	-63.4% (active)	-71% (active)	-58.5% (active)	-31.2% (active)	-86.5% (active)	4.67% (active)	-76.3% (active)	-64.9% (active)	-26.7% (active)
O=C([Se]C1C=CCCC1)c1ccc(C(=O)[Se]C2C=CCCC2)s1 (stereo not drawn)	-42.9% (active)	-28.5% (active)	-50.6% (active)	4.46% (active)	-92.8% (active)	-7.22% (active)	-95.7% (active)	-3.45% (active)	0.795% (active)	-44.2% (active)	-100% (active)	-81.2% (active)	-25.1% (active)	-25.6% (active)	-77.6% (active)	-93.8% (active)	-16.5% (active)	-88.8% (active)	-89.2% (active)	1.11% (active)
C#CCCCN(CCNc1ccnc2cc(Cl)ccc12)C(=O)CCC(=O)O[C@@H]1O[C@@H]2OC3(C)CC[C@H]4[C@H](C)CC[C@@H]([C@H]1C)[C@@]24OO3	44.9%	65.1%	58.9%	40.6%	8.38% (active)	40.8%	7.04% (active)	59.1%	56.9%	33.8%	39.2%	37.7%	12.1%	4.95% (active)	67%	56.5%	37%	-36.1% (active)	31.4%	-26.3% (active)
CC[C@]12C=CCN3CC[C@@]4(c5ccc(OC)cc5N(C)[C@H]4[C@@](O)(C(=O)OC)[C@@H]1OC(=O)CCC[P+](c1ccc(F)cc1)(c1ccc(F)cc1)c1ccc(F)cc1)[C@@H]32	46.9%	65.2%	64%	30.9%	-17.7% (active)	54.5%	-19% (active)	47.7%	42.3%	85%	24.2%	21.5%	99.6%	15.7%	39.9%	13.8%	16.7%	-38.3% (active)	-59.5% (active)	-22.9% (active)
O=C(/C=C/c1ccc(F)cc1)c1nc2ccccc2n1Cc1ccc(F)cc1	-35.7% (active)	40.5%	-1.76% (active)	6.65% (active)	44.1%	27.2%	-32% (active)	18.4%	16.2%	-10.9% (active)	-63.5% (active)	-3.51% (active)	-61% (active)	-30.5% (active)	20.6%	13.8%	8.29% (active)	21.1%	-41.7% (active)	6.99% (active)
COc1cc(OC)c(S(=O)(=O)N(CCCl)CCCl)cc1C(=O)/C=C/c1cc(OC)c(OC)c(OC)c1	7.87% (active)	12.9%	-5.79% (active)	1.08% (active)	-69.1% (active)	3.9% (active)	-89.8% (active)	-30.3% (active)	2.74% (active)	0.899% (active)	-74.1% (active)	-59.4% (active)	-25.1% (active)	-58.7% (active)	-78.2% (active)	-38.6% (active)	10.3%	-71.3% (active)	-33.9% (active)	-25.8% (active)
Cc1c2oc3c(C)ccc(C(=O)N[C@@H]4C(=O)N[C@H](C(C)C)C(=O)N5CCC[C@H]5C(=O)N(C)CC(=O)N(C)[C@@H](C(C)C)C(=O)OC4C)c3nc-2c(C(=O)N[C@@H]2C(=O)N[C@H](C(C)C)C(=O)N3CC(=O)C[C@H]3C(=O)N(C)CC(=O)N(C)[C@@H](C(C)C)C(=O)OC2C)c(N)c1=O (stereo partly drawn)	-4.29% (active)	4.93% (active)	-21% (active)	5.56% (active)	-38.6% (active)	8.06% (active)	-71% (active)	12.8%	-9.63% (active)	1.34% (active)	-28.4% (active)	-8.68% (active)	3.67% (active)	1.14% (active)	-70.6% (active)	4.37% (active)	1.32% (active)	-48.6% (active)	-57.5% (active)	
COCCOCCOCCOc1ccc(-n2cc(-c3ccc(O[C@H]4O[C@@H]5OC6(C)CC[C@H]7[C@H](C)CC[C@@H]([C@H]4C)[C@@]57OO6)cc3)nn2)cc1	79.7%	86.1%	73.6%	70.6%	-21.3% (active)	60.1%	-11.4% (active)	42.6%	59%	40.4%	47.6%	32%	12.7%	48.1%	66.5%	64%	28%	-24.4% (active)	37.3%	10.1%
C=CC[Se]C(=O)c1cncc(C(=O)[Se]CC=C)c1	-24.6% (active)	-46.2% (active)	-60.6% (active)	-14% (active)	-89.5% (active)	7.53% (active)	-47.3% (active)	5.92% (active)	7.42% (active)	-55.8% (active)	-99.9% (active)	-86.7% (active)	-37.4% (active)	-14.4% (active)	-61.4% (active)	-97.5% (active)	-65.8% (active)	-36.3% (active)	-62.3% (active)	-26.2% (active)
CN(C)CCc1cn(C2CCC2)c2cccc(O)c12	69.6%	91.2%	82.1%	70.7%	83.6%	71.8%	81.1%	91.3%	81.6%	76.4%	61.9%	15.9%	62.2%	34.9%	58.3%	87%	59.9%	46.6%	48.9%	12.5%
O=C(/C=C/c1ccc(F)cc1)c1nc2ccccc2n1Cc1ccc(Br)cc1	-66.2% (active)	-24.8% (active)	-68.6% (active)	-59.4% (active)	-64% (active)	1.63% (active)	-82.4% (active)	-42.2% (active)	-4.4% (active)	-87.5% (active)	-92.5% (active)	-57.7% (active)	-73.9% (active)	-33.2% (active)	44.5%	-63.7% (active)	-39.4% (active)	-76.2% (active)	-84% (active)	-21.8% (active)
COc1cc(OC)c(/C=C/C(=O)c2nc3ccccc3n2Cc2ccc(F)cc2)c(OC)c1	72.8%	104%	58.9%	58.9%	79.6%	88.6%	108%	92.1%	72.1%	75.7%	60.9%	103%	78.9%	90.2%	0.098% (active)	51.5%	71%	88.6%	62.5%	67.7%
